Source: PubChem (National Center for Advancing Translational Sciences (NCATS))
Pf Dd2 growth = blocks in vitro growth of P. falciparum Dd2 | P. falciparum Dd2 growth, SYBR Green, 72 h | 120,000 tested, 4.3% active | Potency, µM (doses to about 28.9 µM), for inactives: at the top dose activity, negative = inhibition, hits mostly inhibitors | AID 1347417; active = well fitted inhibition curve with a large enough effect;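 also: plate controls were DMSO vehicle for no effect and reference drug for full effect; nearly all actives have a fitted effect of over 65% in size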
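Readout: SYBR Green fluorescence, 485 nm excitation, 535 nm emission, after ~16 h lysis at 37C. Before that, Dd2-infected red cells (2.5% hematocrit) grew 72 h with compound, 29 uM top final concentration.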
* marks the source's active call; other numbers are inactive results; i = inactive; ! = a repeat was not active; [ ] = dose if it differs, or a comment. Many of the other results were omitted from the sample, so hits are more common in it than they were. Potency is read from the fitted curve at half-maximal effect.

SMILES | Pf Dd2 growth
Cc1nc(-c2ccc(F)cc2)n(Cc2nc(-c3ccc(Cl)cc3)oc2C)c(=O)c1CCO | -11.7%
Cc1ccc(C(=O)N2CCCC(n3cc(-c4nc(C(C)C)no4)nn3)C2)cc1C (stereo unspecified) | -15.5%
COCCc1noc(-c2ccccc2OC2CN(C(=O)c3ccncc3)C2)n1 | 10µM*
Cc1cc(C)n(-c2cccc(CN(C)C(=O)C3CCC(=O)N(Cc4ccccn4)C3)c2)n1 (stereo unspecified) | 10.9%
Cc1ccc(-n2nc(C(=O)N3CCN(c4cc(Cl)ccc4C)CC3)c3c4ccccc4n(C)c3c2=O)cc1 | 6.1%
COc1ccc(S(=O)(=O)N(CC(=O)NCc2ccccc2)c2ccc(C)cc2)cc1OC | 14.6%
Cc1ccc(-c2cc(C(=O)Oc3ccccc3)c3cccc(C)c3n2)cc1 | -10.3%
COc1ccccc1-c1cc2nc(C)c(CCC(=O)Nc3cc(C)ccc3C)c(C)n2n1 | -15.4%
Cc1cc(C(=O)N2CCOC[C@H](Oc3ccc(S(C)(=O)=O)cc3)C2)no1 | 1.6%[44.1 µM]
CCc1ccc(NC(=O)C2CCCN(S(=O)(=O)c3cccc4nsnc34)C2)cc1 (stereo unspecified) | -11.5%
CC1(C(=O)O)CCN(C(=O)c2cccc(Cl)c2)CC1 | -12.0%[44.1 µM]
COc1ccc(-n2nc(C3CCN(Cc4ccc(N(C)C)cc4)CC3)[nH]c2=O)cc1 | -2.6%
CCN(C(=O)CN1C(=O)c2ccccc2Sc2ccc(C(=O)OC)cc21)c1cccc(C)c1 | 11.2µM*
Cc1ccccc1OCCn1c(=N)n(C(C)C)c2ccccc21 | 5.62µM*
Cc1cc(OCC(O)CN2CCN(c3cccc(Cl)c3)CC2)ccc1Cl (stereo unspecified) | -5.4%
Cn1c(CO[C@H]2CN(C(=O)Nc3ccccc3)C[C@H]2F)nc2ccccc21 | -9.9%[44.1 µM]
CC(=O)N[C@@H]1CN(Cc2ccc(F)c(Br)c2)C[C@H]1CO | -25.7%
Cc1oc(-c2ccccc2)nc1Cn1c(=O)cc(-c2ccccc2)c2c(C)nn(C)c21 | 10µM*
O=C(O)c1ccc(-c2cccnc2)cc1 | 1.3%[44.1 µM]
COc1cc(C)c2c(c1C)C[C@H](C(C)C(=O)N1CCN(CCO)CC1)CC2 (stereo partly specified) | i
Cc1c(C(=O)Nc2ccccc2Cl)oc2ccc(S(=O)(=O)N3CCCCC3)cc12 | i
COc1cccc(CC(=O)N2CCOCCNC(=O)[C@@H]3CCCC[C@@H]32)c1 | i
CCOC(=O)CCNC(=O)N1CCC(OC2CCN(Cc3ccccc3)CC2)CC1 | 37.5%
COCC1CN(C(=O)NCc2cccc(OC)c2)CC12CCNCC2 (stereo unspecified) | i
O=C1N[C@H](CCC(=O)N2CCN(Cc3ccccc3)CC2)C(=O)Nc2ccccc21 | -8.2%
SMILES | Pf Dd2 growth
COCCNC(=O)C(=O)NCC(c1cccnc1)N1CCN(c2ccccc2F)CC1 (stereo unspecified) | 54.9%[0.594 µM]
N[C@@H]1CC[C@H](C(=O)NCc2csc(N3CCCC3)n2)C1 | 11.2µM*
COC(=O)CNC(=O)c1cc(-c2ccc(Cl)nc2)c2cnn(C)c2n1 | 17.2%
Oc1ccccc1-c1cc(C2=CCOCC2)c2cncn2c1 | 1.26µM*
CCN1C(=O)CCN(C(=O)c2cccs2)CC12CCOCC2 | 13.0%
CCCn1c(C)c(CC(=O)NCc2cccnc2)c2c1CC(C)(C)CC2=O | i
CC(C)(C)C(=O)Nc1cccc(-c2cn3cccnc3n2)c1 | -5.6%
Cc1cc2cc(-c3c(C)noc3C)nc(NC3CC3)c2o1 | -9.0%[44.1 µM]
Cc1ccc(-n2nc(C(=O)NCCc3cccc(C)c3)c3c4ccccc4n(C)c3c2=O)cc1 | i
COc1ccc(-c2[nH]nc3ncc(-c4ccccc4O)nc23)c(C)c1 | i
COc1ccccc1-c1[nH]nc2ncc(-c3ccccc3C)nc12 | 12.6µM*
COc1ccc(CC(=O)N2CC(CO)C3(CCNCC3)C2)cc1OC (stereo unspecified) | 20.9%
C[C@]1(CO)[C@H]2Cc3sc(NC(=O)c4ccc(F)cc4)nc3[C@@H](CC(=O)O)[C@]2(C)CC[C@H]1O | -23.9%
CC(C)c1ccc(CNC(=O)c2cc3n(n2)CC(c2ccc(Cl)cc2)OC3)cc1 (stereo unspecified) | -19.1%
O=C1[C@@H]2C[C@@H](CN2Cc2cccc(Cl)c2)Oc2ccccc2N1CC1CC1 | -10.8%[44.1 µM]
CCC(=O)N1CCc2c(C(=O)NCc3cccc(F)c3)cccc21 | i
Cc1noc(-c2ccc(C(C)(C)C)cc2)c1C(=O)NCc1cc(F)cc(F)c1 | 10µM*
COc1cccc(NC(=O)N2CCCC(O)(CNS(C)(=O)=O)CC2)c1 (stereo unspecified) | -5.9%
NC(=O)c1ccccc1NC(=O)CN1c2ccccc2S(=O)(=O)c2ccccc21 | 10µM*
Cc1cn2nc(C(=O)NCc3ccc(F)cc3F)cc2c(=O)[nH]1 | 3.16µM*
COc1ccc(CN2CCCc3nc(C)nc(-c4ccc(O)cc4)c3C2)cc1 | -40.8%
COCCNc1ccc2nnc(-c3ccc(C)cn3)n2n1 | -19.8%[44.1 µM]
CC(C)CCC(=O)N[C@@H]1CN(C)C[C@H]1CN(C)C | 17.1%
C[C@]1(O)CCN(C(=O)CCc2c[nH]c3ccccc23)C[C@@H]1O | 3.6%
COc1cccc(C(=O)N[C@@H]2CN(C)C[C@H]2CN(C)C)c1OC | 38.1%
SMILES | Pf Dd2 growth
COc1ccc(OC)c(NC(=O)c2c(OC)cc(=O)n3c2CCCC3)c1 | 6.8%
Cc1cc(=O)n(CC(=O)Nc2ccc(Br)cc2)c(N2CCN(c3ccccc3)CC2)n1 | -11.0%
CCOc1ccc(-c2nnc(SCC(=O)NC3CCCC3)nc2-c2ccc(OCC)c(OC)c2)cc1OC | 90.6%
O=C1CCN(S(=O)(=O)c2ccccc2)CCCN(C(=O)C2(c3ccccc3)CC2)CCN1 | 0.794µM*
CCC(=O)N1CCc2cc(Br)cc(S(=O)(=O)N3CCN(c4ccccc4)CC3)c21 | -3.4%
Cc1ccc(-n2nc(C(=O)N3CCN(c4ccccc4F)CC3)c(=O)n(C)c2=O)cc1 | 3.5%
CCCCCCn1c(CNC(=O)c2ccccc2)nc2ccccc21 | -20.2%
Cc1ccccc1C(=O)N1CCc2nc(C(C)C)nc(-c3ccc(O)cc3)c2C1 | -1.0%
O=C(O)Cn1ccc2cc(OCCc3cccc(-c4ccc(F)cc4)c3)cnc21 | -23.5%[44.1 µM]
CNC(=O)[C@@H]1C[C@H](Oc2ccccc2)CN1C(=O)Cn1nc(C)cc1C | -10.4%
COCC(=O)NC[C@H]1O[C@H](Cc2cc(-c3ccc(OC)cc3)on2)CC[C@@H]1O | i
Cc1ccc(Nc2c3c(nc4nncn24)CCC3)cc1C | 10µM*
CC(C)(C)OC(=O)N1CCC(c2c(C(=O)NCc3ccco3)cnn2-c2ccccc2)CC1 | 10µM*
Cn1nccc1C(O)c1cc2n(n1)CCN(c1ncc(Cl)cn1)C2 (stereo unspecified) | -8.1%
